In the assay the test system is HepG2. As to the kind of experiment: GSK_TCMDC: Percent inhibition of human HepG2 cell line. Test compounds present at 10uM. It is filed as functional.
Turning to `CCOCc1cnc(C)nc1NCC(=O)c1c(C)[nH]c2cc(C)ccc12.I`, the Inhibition was found to be 8%.

`COc1ccc2ncc(F)c(CCN3CC[C@H](NC(=O)c4ccc5c(n4)NC(=O)CS5)[C@H](O)C3)c2n1.Cl` registered an Inhibition of 20%.

Turning to `CC(C)COc1ccc(Cl)cc1Cc1nc(-c2nc3ccc(CN(C)C)cc3[nH]2)co1.Cl`, the Inhibition was 14%.

Consider `COc1cc(Cc2cnc(N)nc2N)cc(OCCCCCCN2C(=O)c3ccccc3C2=O)c1OC`, for which the Inhibition is given as 15%.

For `Cc1sc2ncnc(Sc3nc4ccccc4[nH]3)c2c1C`, the Inhibition is listed as 14%.

`O=C(C=Cc1ccc(Cl)c(Cl)c1)NCCCCCN1CCC(CCCNS(=O)(=O)c2ccc(F)cc2)CC1` showed an Inhibition of 52%.

In turn, `CCCCCCCN1CC[C@@H](CCCc2ccnc3ccc(OCCN4CCOCC4)cc23)[C@@H](CC)C1.O=C(O)C(=O)O` showed an Inhibition of 14%.

Consider `Cn1c(-c2ccccc2)cc2c3c(N)nc(N)nc3ccc21`, for which the Inhibition is reported as 27%.

In turn, `COc1ccc2nccc(N3CCC(NCc4ccc5c(n4)NC(=O)CS5)CC3)c2n1` returned an Inhibition of 14%.

`COc1cc2c(cc1C(F)(F)F)N(C(=O)Nc1cc(F)c(F)c(-c3cccnc3)c1)CC2` displayed an Inhibition of 20%.

As to `CC(C)CNCc1cccc(-c2ccc(CNc3ccc(C(=O)c4ccccc4)cc3)cc2)c1.O=C(O)C(F)(F)F`, the Inhibition turned out to be 10%.

On to `C=C[C@H]1CN2CC[C@H]1C[C@@H]2[C@@H](O)c1ccnc2ccc(OC)cc12` [QUINIDINE], for which the Inhibition was determined as 0%.

For `CCCCCCN(C(=O)OCc1ccccc1)C1CCN(C(=O)OC(C)(C)C)CC1C(=O)OCC` (stereo not given), the Inhibition is given as 9%.

With `COc1cccc(C2CCN(CCCCNC(=O)c3ccc(NC(=O)c4ccc(Cl)cc4)cc3)CC2)c1`, the Inhibition is reported as 18%.

Turning to `O=C(/C=C/c1ccc(Cl)c(Cl)c1)NCCCCCN1CCCN(C(=O)Nc2cc(Cl)nc(Cl)c2)CC1`, the Inhibition stood at 8%.

Turning to `Cc1c(F)cc(C(=O)NC2CC2)cc1-c1ccc2c(cnn2S(=O)(=O)c2ccc(Cl)s2)c1`, the Inhibition amounted to 24%.

For `Clc1cccc(C=NN=c2cc[nH]c3ccccc23)c1`, the Inhibition stood at 5%.

Compound `COc1cccc(Cc2cnc3nc(N)nc(N)c3c2C)c1` had an Inhibition of 57%.

As to `COc1ccc2[nH]ccc(=NN=Cc3ccncc3)c2c1`, the Inhibition worked out at 4%.

`N#Cc1ccc(N2CCN(Cc3cccc(-c4ccc(-c5nc6ccccc6[nH]5)cc4)c3)CC2)nc1.O=C(O)C(F)(F)F` came in with an Inhibition of 45%.

Regarding `Cc1ccc(NC(=O)c2ccc(C(=O)NC3CCN(CC4CCCCC4)CC3)cc2)cc1.O=C(O)C(F)(F)F`, the Inhibition came to 36%.

As for `O=C(O)C(F)(F)F.O=[N+]([O-])c1cccc(CNCC2CCN(Cc3ccc(C(F)(F)F)cc3)CC2)c1`, the Inhibition is listed as 7%.

Regarding `Fc1ccc2[nH]c(-c3ccccc3)nc2c1CN1CCC(N2CCCC2)CC1.O=CO`, the Inhibition is reported as 2%.

`Cc1ccn2c(N(Cc3ccccc3)C(=O)c3ccc(Cl)c(Cl)c3)c(-c3ccccc3)nc2c1`: the Inhibition came to 0%.

In turn, `CCc1nc(N)nc(N)c1-c1ccccc1` registered an Inhibition of 53%.

Turning to `O=C(Nc1ccsc1)Nc1cccc(-c2cccc(-c3nc4cc(F)ccc4[nH]3)c2)c1`, the Inhibition turned out to be 46%.

`O=c1cc(NCCCNCc2cccc(Oc3ccccc3)c2)[nH]c2ccccc12` had an Inhibition of 0%.

In turn, `CC1(C)CC2CC(C)(CN2C(=O)c2cc(C(C)(C)C)nn2Cc2ccccc2)C1` (stereo not given) showed an Inhibition of 0%.

Compound `C[C@H](NC(=O)c1c(CN2CCC(NC(=O)CC(C)(C)C)CC2)c(-c2cccs2)nc2ccccc12)C1CCCCC1` yielded an Inhibition of 0%.

`COc1ccc(Nc2ncc3c(-c4cccc(NC(=O)Cc5ccc(F)cc5)c4)c[nH]c3n2)cc1OC`: the Inhibition amounted to 21%.

`COc1ccc(-c2cc(C(=O)N3CCc4ccccc43)c3ccccc3n2)cc1OC`: the Inhibition is 5%.

Regarding `COc1ccc(CNc2nccc3ccc(-c4ccc(N)nc4)cc23)cc1.O=C(O)C(F)(F)F`, the Inhibition stood at 7%.

As for `O=C(C=Cc1ccc(Cl)c(Cl)c1)NCCCCCN1CCCC(CCCNC(=O)c2ccc3c(c2)OCO3)C1` (stereo not given), the Inhibition was found to be 30%.

Turning to `Cc1cc(=O)[nH]c(-n2nc(C)cc2NC(=O)C2(c3ccc(Cl)cc3)CCCC2)n1`, the Inhibition was determined as 30%.

On to `N[C@@H](COc1cccc2c(-c3ccncc3)c(-c3cccc(NC(=O)Nc4ccccc4)c3)nn12)c1ccccc1`, for which the Inhibition came to 9%.

`Cl.O=C(Nc1ccc(C2=NC3CCCCC3N2)cc1)Nc1ccc(C2=NC3CCCCC3N2)cc1` (stereo not given) had an Inhibition of 7%.

As to `CCN(CC)CCN(CCN(CC)CC)c1ccc2c(c1)Sc1c(Cl)ccc(Cl)c1S2.Cl`, the Inhibition amounted to 31%.

`N#Cc1ccc(C(=O)Nc2cccc(-c3ccc(CN4CCCC4)cc3)c2)cc1.O=C(O)C(F)(F)F` displayed an Inhibition of 13%.

Turning to `Cc1cccc2nc(-c3cccc(-c4cccc(CNCc5cnn(-c6ccccc6)n5)c4)c3)[nH]c12.O=C(O)C(F)(F)F`, the Inhibition was 12%.

The compound `CC(=NNC(=N)N)c1ccc2ccc3ccccc3c2c1.Cl` showed an Inhibition of 14%.

(Values after ChEMBL document CHEMBL1157539, “Thousands of chemical starting points for antimalarial lead identification” (Nature, 2010).)
